p53ts 39C kill: kills p53ts cells at the nonpermissive temperature | H1299-p53A138V viability at 39C, ATP luminescence, 24 h | Potency, µM (top dose mostly 46.1 µM), without a hit: top-dose activity change, negative = cell killing, hits mostly cytotoxic | 130,000 tested, 1.5% active | AID 902; further: potency means the concentration at half of the fitted maximal effect; on the % scale 0 is the no-effect control and ±100 the full control effect; nearly all actives have a fitted effect of over 55% in size
p53ts 32C tox: p53ts cell cytotoxicity, permissive temperature | H1299-p53A138V at 32C, ATP luminescence viability, 24 h | Potency, µM (series often up to 46.1 µM), for inactives: top-dose activity change, negative = cytotoxicity, usual class: cytotoxic | 130,000 tested, 0.93% active | AID 924;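 further: potency means the concentration at half of the fitted maximal effect; 0% = DMSO and -100% = full killing by reference compound; nearly all actives have a fitted effect of over 55% in size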
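Cells: H1299 p53ts (A138V), 600/well, pre-incubated 16–30 h at 37C. Cpd up to 46 uM, 24 h, 32C. Readout: ATPlite luminescence, 20 min RT. Normalization: DMSO vs tamoxifen 100 uM. AC50 by Hill equation.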
Tau fil binding: tau filament binding. P10636. recombinant tau filaments, thioflavin S fluorescence, 15 h; filaments grown with octadecylsulfate alongside compound. Potency, µM (series often up to 57.1 µM), inactives show at the top dose activity change, negative = inhibition. 71,000 tested, 2% active;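 further: potency means the concentration at half of the fitted maximal effect; on the % scale 0 is the no-effect control and ±100 the full control effect; actives lower thioflavin S fluorescence by blocking filaments or displacing dye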
Target sequence (P10636 whole entry, looked up): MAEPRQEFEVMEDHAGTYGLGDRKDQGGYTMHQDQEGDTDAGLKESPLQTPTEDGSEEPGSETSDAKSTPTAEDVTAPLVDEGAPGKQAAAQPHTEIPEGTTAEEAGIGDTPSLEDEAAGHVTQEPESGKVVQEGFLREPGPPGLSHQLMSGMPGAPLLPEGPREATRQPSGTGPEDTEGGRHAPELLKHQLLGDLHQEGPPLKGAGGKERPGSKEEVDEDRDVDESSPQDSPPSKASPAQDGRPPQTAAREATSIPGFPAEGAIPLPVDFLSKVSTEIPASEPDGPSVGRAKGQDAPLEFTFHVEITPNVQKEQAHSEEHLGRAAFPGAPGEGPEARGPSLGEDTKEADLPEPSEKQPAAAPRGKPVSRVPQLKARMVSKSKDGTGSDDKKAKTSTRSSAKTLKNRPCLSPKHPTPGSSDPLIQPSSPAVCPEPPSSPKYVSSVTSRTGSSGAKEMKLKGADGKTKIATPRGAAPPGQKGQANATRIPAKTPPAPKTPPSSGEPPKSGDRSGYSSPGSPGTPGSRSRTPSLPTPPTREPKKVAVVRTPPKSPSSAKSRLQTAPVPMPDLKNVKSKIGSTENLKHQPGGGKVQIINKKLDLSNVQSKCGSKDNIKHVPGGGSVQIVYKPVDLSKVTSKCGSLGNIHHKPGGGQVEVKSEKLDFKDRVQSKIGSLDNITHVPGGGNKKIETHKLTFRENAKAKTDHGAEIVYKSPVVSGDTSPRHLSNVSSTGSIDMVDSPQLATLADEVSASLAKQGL
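Tau 2 uM in ThS buffer dispensed; compound added; 60 uM ODS added (finals 1 uM tau, 30 uM ODS); 15 h 37 C; fluor ex450/em510.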
DNA Pol III inh: inhibitors of bacterial DNA polymerase III holoenzyme. 71,000 tested, 0.25% active. Potency, µM (titrated, usually from 57.1 µM), for inactives: at the highest dose activity change, negative = inhibition. reconstituted DNA polymerase III holoenzyme replication, biochemical; further: potency means the concentration at half of the fitted maximal effect; on the % scale 0 is the no-effect control and ±100 the full control effect
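Reconstituted *E. coli* holoenzyme (0.35 nM Pol III, 1 nM beta, 154 nM SSB, 2 nM primase) was preincubated with compound for 15 min at RT. Synthesis on 1.4 nM ssM13Gori ran 35 min, then was stopped with PicoGreen/EDTA and read as dsDNA fluorescence.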
ERK AVP block: blocks ERK signaling stimulated by vasopressin; AID 995; Potency, µM (titrated, usually from 57.5 µM), for inactives: at the highest dose activity, negative = inhibition, hits mostly inhibitors; HEK293-V1b, vasopressin-stimulated pERK AlphaScreen; 72,000 tested, 0.99% active; further: potency means the concentration at half of the fitted maximal effect; on the % scale 0 is the no-effect control and ±100 the full control effect; nearly all actives have a fitted effect of over 55% in size
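Phosphorylated ERK1/2 detected via AlphaScreen bead proximity in lysates of V1b-expressing HEK293 cells given 25 nM vasopressin for 5 min after 30 min compound exposure (37 °C). AC50 from Hill equation; basal DMSO 0%, vasopressin 100%.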
TsaE inh: YjeE (TsaE) inhibition, E. coli; P0AF67; purified YjeE enzyme, qHTS inhibition assay; Potency, µM; 71,000 tested, 0.05% active; AID 605
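Purified YjeE (10 uM) with BODIPY Texas Red-labeled ADP probe (2 uM); compounds pin-transferred, 15 min at room temperature. Binding inhibition read as decreased fluorescence polarization; ADP titration as control.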
Numbers without * were called inactive; ! = a repeat was not active; [ ] = another dose, or the depositor's remark. Shown are actives, neighbours in structure and some others; about 3.2% of the full set was active somewhere. The call rests on the fitted dose curve; in most records, active means well fitted curve in the direction sought with a large enough effect; inconclusive means small, poorly fitted or top-dose-only effect, or another doubt; inactive means no such curve, though single readings can be large; an effect the other way counts as inactive or inconclusive.

Clc1ccccc1C(c1ccccc1)(c1ccccc1)n1ccnc1 was read as p53ts 39C kill 25µM*!, p53ts 32C tox 35%[20.6 µM], Tau fil binding 15%[25.6 µM], DNA Pol III inh -4%[25.6 µM], ERK AVP block 25µM*! and TsaE inh inactive.
`COc1cc(NC(=O)c2cc(-c3ccc(Cl)c(Cl)c3)on2)cc(OC)c1OC` gave p53ts 39C kill 20µM* and p53ts 32C tox -26%.
COc1ccc(N2CCN(Cc3cc(=O)oc4ccc(Cl)cc34)CC2)cc1 was read as p53ts 39C kill 14%, p53ts 32C tox 2%, Tau fil binding -13%, DNA Pol III inh -7%, ERK AVP block 0% and TsaE inh inactive.
`Cc1cn2c(=O)cc(COC(=O)c3ccc(NC(=O)c4ccccc4C)cc3)nc2s1` gave p53ts 39C kill -25% and p53ts 32C tox -21%.
Screening CCOC(=O)c1[nH]c(C)c(C(=O)c2cc(F)ccc2F)c1C returned p53ts 39C kill 0%, p53ts 32C tox 5%, Tau fil binding -1%, DNA Pol III inh -1%, ERK AVP block 20µM* and TsaE inh inactive.
For Cc1ccc(CNC(=O)c2nc(SCc3ccccc3C)ncc2Cl)cc1 the results were p53ts 39C kill -8% and p53ts 32C tox -3%.
Screening CSC(=NC1CCCCC1)NS(=O)(=O)c1ccccc1 returned p53ts 39C kill -3%, p53ts 32C tox 7%, Tau fil binding 1%, DNA Pol III inh -2%, ERK AVP block -16% and TsaE inh inactive.
Screening Cc1nc2ncnn2c(Nc2ccc3c(c2)OCO3)c1Cc1ccccc1 returned p53ts 39C kill -3%, p53ts 32C tox -1%, Tau fil binding 0%, DNA Pol III inh 0%, ERK AVP block 25µM* and TsaE inh inactive.
Cc1ccc(NCN2C(=O)C3C4C=CC(C4)C3C2=O)cc1 (stereo not given) was read as p53ts 39C kill 13%, p53ts 32C tox -3%, Tau fil binding 13%[11.4 µM], DNA Pol III inh -5%[11.4 µM], ERK AVP block -1% and TsaE inh inactive.
Screening CCOc1ccccc1NC(=O)c1sc2nc(-c3ccc(OC)cc3)ccc2c1N returned p53ts 39C kill 4µM* and p53ts 32C tox 6.3µM*.
Screening COc1cc(NC(=O)C2CCCCN2)ccc1OCC(C)C (stereo not given) returned p53ts 39C kill 6%, p53ts 32C tox 6%, Tau fil binding -22%, DNA Pol III inh -6%, ERK AVP block -17% and TsaE inh inactive.
Screening COc1cccc(C(=O)Nc2cccc(-c3nc4ncccc4o3)c2C)c1 returned p53ts 39C kill 2%, p53ts 32C tox 3%, Tau fil binding 14%, DNA Pol III inh -6%, ERK AVP block -15% and TsaE inh inactive.
`COc1cccc(/C=C/c2nc(C#N)c(N3CCCCC3)o2)c1` gave p53ts 39C kill -12% and p53ts 32C tox -11%.
CCc1c(C)c2ccc(O)c(CN3CCN(c4ccc(F)cc4)CC3)c2oc1=O was read as p53ts 39C kill -15% and p53ts 32C tox 8%.
`O=C1C=CC2(OCCCO2)C(Br)=C1` gave p53ts 39C kill 8%[9.22 µM], p53ts 32C tox 0%[9.22 µM] and ERK AVP block 1%[11.5 µM].
`COc1ccc2oc(=O)c(C(=O)Nc3cccc(C(=O)O)c3)cc2c1` gave p53ts 39C kill 5µM* and p53ts 32C tox 7.9µM*.
`CN(C)C(=O)c1ccc(-c2ccc3ncnc(NCc4ccccc4)c3c2)cc1` gave p53ts 39C kill 5%, p53ts 32C tox 10%, Tau fil binding 6%, DNA Pol III inh -2%, ERK AVP block 25µM* and TsaE inh inactive.
Screening CCn1c(=N)n(CCOc2ccc(Br)cc2)c2ccccc21 returned p53ts 39C kill 13µM* and p53ts 32C tox inconclusive.
For CCOc1ccccc1CNC(=O)CN1C(=O)c2cccnc2Oc2ccc(Cl)cc21 the results were p53ts 32C tox 1%.
For COc1ccc(N=c2oc3c(OC)cccc3cc2C(=O)NCc2ccco2)c(OC)c1 the results were p53ts 39C kill -17%, p53ts 32C tox -2%, Tau fil binding 1.3µM*, DNA Pol III inh -2%, ERK AVP block -15% and TsaE inh inactive.
`COc1cccc(C(=O)Nc2ccc(NC(=O)C(C)(C)C)cn2)c1` gave p53ts 39C kill 3.2µM*, p53ts 32C tox 4µM*, Tau fil binding -6%, DNA Pol III inh -4%, ERK AVP block -3% and TsaE inh inactive.
`CCCNC(=O)CN1C(=O)CSc2ccc(S(=O)(=O)N3CCC(C)CC3)cc21` gave p53ts 39C kill 2% and p53ts 32C tox 5%.
For Cn1c(-c2ccc(F)cc2)cnc1NCc1ccccc1 the results were p53ts 39C kill inconclusive, p53ts 32C tox -3%, Tau fil binding -5%, DNA Pol III inh inconclusive, ERK AVP block 25µM* and TsaE inh inactive.
Screening COc1cccc(NC(=O)c2cnc(SCC(=O)N3CCOCC3)n(C)c2=O)c1 returned p53ts 39C kill 13µM* and p53ts 32C tox 10%.
COc1ccc2[nH]cc(CCNc3ccnc(-c4cccc(NS(C)(=O)=O)c4)n3)c2c1 was read as p53ts 39C kill -10%, p53ts 32C tox inconclusive, Tau fil binding -13%, DNA Pol III inh 1%, ERK AVP block 13µM* and TsaE inh inactive.
For CC(=O)Oc1ccc(/C=C\C(=O)C[C@@H]2O[C@@H](Oc3cc(OC(C)=O)c4c(c3)O[C@@H](c3ccc(OC(C)=O)cc3)CC4=O)[C@H](OC(C)=O)[C@H](OC(C)=O)[C@@H]2OC(C)=O)cc1 the results were Tau fil binding inconclusive, DNA Pol III inh -4% and TsaE inh inactive.
`CCn1c(N2CCN(S(=O)(=O)c3ccccc3C(F)(F)F)CC2)nc2ccccc21` gave p53ts 39C kill -3%, p53ts 32C tox -24%, Tau fil binding 4%, DNA Pol III inh -4%, ERK AVP block 32µM* and TsaE inh inactive.
Cc1ccc(-n2ncc3c(NCCc4ccccc4)ncnc32)cc1 was read as p53ts 39C kill -3% and p53ts 32C tox -7%.
`Cc1cc(N2CCN(C)CC2)nc2ccc(NC(=O)Nc3ccccc3Br)cc12` gave p53ts 39C kill 13µM* and p53ts 32C tox 16µM*.
`CCCCN(CC)S(=O)(=O)c1ccc(C(=O)Nc2nnc(-c3ccccc3Cl)o2)cc1` gave p53ts 39C kill -11%, p53ts 32C tox 1%, Tau fil binding 6%, DNA Pol III inh -2%, ERK AVP block 17% and TsaE inh inactive.
Clc1ccc(-n2ncc3c(NC4CCCC4)ncnc32)cc1 was read as p53ts 39C kill 16µM* and p53ts 32C tox 13µM*.
Screening CCNc1nc2c(c(=O)[nH]c(=O)n2C)n1Cc1ccc(F)cc1 returned p53ts 39C kill -14%, p53ts 32C tox -8%, Tau fil binding -11%, DNA Pol III inh -6% and TsaE inh inactive.
For COc1cccc(-c2cc(C(=O)Nc3cccc(O)c3)no2)c1 the results were p53ts 39C kill 3.2µM*, p53ts 32C tox 2.5µM*, Tau fil binding 48%, DNA Pol III inh -5%, ERK AVP block 23% and TsaE inh inactive.

High-throughput results: PubChem BioAssay, National Center for Advancing Translational Sciences (NCATS)
